Measured values reported in PubChem BioAssay AID430 (Sanford-Burnham Center for Chemical Genomics, 2006).
Out of some 63,000 compounds screened, about 1,100 (1.7%) were called active. Rule as the data show it: active = cytotoxicity above about 50%; inactive = the rest. This excerpt belongs to a sample that is enriched for actives. Entries with a potency or affinity are not part of this list.

Test: HPDE-C7 pancreatic duct cell viability loss – fluorescence, HTS (AID 430);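 also: cells exposed to compound for 48 hours before viability readout; 0% = vehicle and 100% = reference cytotoxic drug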
Conditions: HPDE-C7 pancreatic duct cells viability, at 10 µM, stronger effect = higher value

| Compound | cytotoxicity |
| --- | --- |
| COC(=O)c1ccccc1OC(=O)c1ccc(Br)o1 | 7.5% (inactive) |
| C/C(CC(O)c1ccc2ccccc2n1)=N/O (stereo not given) | 0.7% (inactive) |
| CCOC(=O)CSc1nnc2n(Cc3ccccc3)c(=O)c3c4c(sc3n12)CCC4 | 22.6% (inactive) |
| COc1ccccc1N1CCN(Cc2ccco2)CC1 | -25.7% (inactive) |
| Cc1ccccc1-n1c(C)nc2ccccc21 | -11.6% (inactive) |
| Cc1cccn2c(=O)c3cc(C#N)c(=N)n(CCN4CCOCC4)c3nc12 | 5% (inactive) |
| O=C(NCC(F)(F)F)Nc1nnc(C(F)(F)F)s1 | 12.3% (inactive) |
| CCOc1ccc2ccccc2c1C(=O)N1CCOCC1 | 2.5% (inactive) |
| COc1ccc2[nH]c(=O)c(CN(C(=O)c3ccccn3)C3CCCCC3)cc2c1 | -30.2% (inactive) |
| CCCn1c(NC(=O)c2cccc(S(=O)(=O)N3CCCC3)c2)nc2ccccc21 | 61.9% (active) |
| O=C(Nc1ccc(N2CCN(C(=O)c3ccccc3)CC2)c(Cl)c1)c1ccco1 | -7.6% (inactive) |
| CS(=O)(=O)N(CC(=O)NCc1ccco1)Cc1ccc(Cl)cc1 | -9.3% (inactive) |
| CCCn1c(C)cc(C(=O)COc2ncnc3sccc23)c1C | -1.4% (inactive) |
| COc1cccc(-c2nnc3sc(-c4ccco4)nn23)c1 | 58% (active) |
| O=C(c1ccco1)N1CCN(c2c(-c3ccccc3)c3cc(Cl)ccc3[nH]c2=O)CC1 | 83.6% (active) |
| CCOC(=O)c1c(C)n(C)c2cc(Br)c(C(=O)OC)cc12 | 9.9% (inactive) |
| Cn1c(C(=O)N2CCN(c3ccccc3F)CC2)cc2c(=O)n(C)c3ccccc3c21 | 5.3% (inactive) |
| COc1ccc(-c2cc(C(F)(F)F)nc(NC3CCCC3)n2)cc1OC | 24.7% (inactive) |
| O=C(CSc1nc(O)cc(=O)[nH]1)N1CCCc2ccccc21 | 2.5% (inactive) |
| Nc1nonc1C(=O)NCCNC(=O)c1ccccc1F | -4.8% (inactive) |
| Cc1nc2ccccc2n1-c1ccccc1 | -4% (inactive) |
| O=C(NC1CCN(C(=O)Nc2ccccc2)CC1)C1CCCCC1 | -8.9% (inactive) |
| CN(C)C=Nc1ncc2c([nH]c3ccccc32)c1C#N | 15.4% (inactive) |
| c1ccc(Nc2ccccc2Nc2ccccn2)nc1 | -35.9% (inactive) |

| Compound | cytotoxicity |
| --- | --- |
| Cc1csc(NC(=O)CSc2ncnc3c2cnn3-c2ccccc2Cl)n1 | 19.7% (inactive) |
| CCOC(=O)Cc1nnc2c(Nc3ccc(C)cc3)nc3nonc3n12 | -35.8% (inactive) |
| CCc1nc2c(n1O)CCc1nonc1-2 | 3.5% (inactive) |
| Cc1cc(C)n(-c2nncc(-c3ccccc3)n2)n1 | 0.6% (inactive) |
| Cc1cc2c(c(N3CCOCC3)n1)C(=O)OC2 | -1.9% (inactive) |
| c1ccc(-c2ccc(-c3ccccn3)nn2)nc1 | 0.9% (inactive) |
| CCOC(=O)c1csc(NC(=O)CSc2nnnn2-c2ccc(OCC)cc2)n1 | -21.4% (inactive) |
| CCOC(=O)c1ccccc1NC(=O)COC | -3.8% (inactive) |
| COC(=O)c1ccccc1NC(=O)c1nc2nc(C)cc(C)n2n1 | 8.9% (inactive) |
| C=CCOC(=O)c1[nH]c2c(c1C)C(=O)CC(c1ccco1)C2 (stereo not given) | 74.9% (active) |
| CCN(CC)S(=O)(=O)c1ccc(Nc2cc(C)nc3ncnn23)cc1 | -2.7% (inactive) |
| O=C1CC(N2CCN(c3ccc(F)cc3)CC2)C(=O)N1Cc1cccs1 (stereo not given) | -1.7% (inactive) |
| O=C1Nc2ccccc2C12OCCCCO2 | -24.6% (inactive) |
| NC(=O)CSc1nc2ccccc2n1-c1ccccc1 | -1.9% (inactive) |
| CC1Cc2cc(C(=O)O)ccc2O1 (stereo not given) | -26.7% (inactive) |
| O=c1cc(-c2ccccc2)[nH]n1-c1nc2ccccc2s1 | 61.9% (active) |
| CC(=O)Nc1ccc(S(=O)(=O)N(CC(=O)O)Cc2ccccc2)cc1 | -8.5% (inactive) |
| Cn1c(NCC(O)c2ccccc2)nc2c1c(=O)n(Cc1ccc(Cl)c(Cl)c1)c(=O)n2C (stereo not given) | 69% (active) |
| CCn1c(COc2cccc(C)c2)nnc1SCC(=O)N1CCCC1 | -3.1% (inactive) |
| O=C(O)CCC(=O)N1CCc2cc(S(=O)(=O)N3CCN(c4ccc(F)cc4)CC3)ccc21 | 3.1% (inactive) |
| COC(=O)CSc1nnc(-c2ccccc2OC)o1 | -25.6% (inactive) |
| CCn1c(=O)c(C(=O)Nn2c(C)nc3ccccc3c2=O)c(O)c2ccccc21 | 21.7% (inactive) |
| CC(C)(C)OC(=O)N[C@@H](Cc1ccccc1)c1nnc(S(=O)(=O)Cc2cccc(F)c2)o1 | -10.9% (inactive) |
| Cc1nnc2n1N=CC=C(c1ccccc1)S2 | 57.5% (active) |

| Compound | cytotoxicity |
| --- | --- |
| CCOc1ccc(N2C(=O)c3ccc(C(=O)OCc4c(C)noc4C)cc3C2=O)cc1 | -3.6% (inactive) |
| c1ccc(-c2cc(-c3nc(-c4cccnc4)no3)c3ccccc3n2)cc1 | -11.7% (inactive) |
| C=CCNC(=O)c1sc(=S)n(-c2ccc(C(=O)OCC)cc2)c1N | 2.1% (inactive) |
| CN(C)/C=C1\C(=O)c2ccc(N(C)C)nc2CC1c1ccccc1 (stereo not given) | 60.7% (active) |
| CCC(CC)C(=O)Nc1cc(=O)n(C)c(=O)n1C | -10.5% (inactive) |
| CCN(CC)c1ccc(C2Nc3cccc4cccc(c34)N2)c(O)c1 | 30.4% (inactive) |
| COc1cccc(CN(Cc2cccnc2)S(=O)(=O)c2ccc(-n3cnnn3)c(C)c2)c1OC | -18% (inactive) |
| COc1cc(CC(=O)NCc2ccc3c(c2)OCO3)cc(OC)c1OC | -7.2% (inactive) |
| CCC(C)(C)n1nnnc1C(c1cc2ccc(OC)cc2[nH]c1=O)N1CCc2ccccc21 (stereo not given) | 50.8% (active) |
| CCOC(=O)c1sc(NC(=O)c2ccco2)nc1-c1ccccc1 | -8.2% (inactive) |
| COc1ccc(-n2nnnc2-c2cccc(OC)c2)cc1 | 68.4% (active) |
| CCCNC(=O)c1cc(-c2ccco2)on1 | -2.4% (inactive) |
| COc1cc(-c2csc(N3CCOCC3)n2)cc(OC)c1OC | 4.3% (inactive) |
| CN1CCN(c2ncnc3c2[nH]c2ccc(F)cc23)CC1 | 6.4% (inactive) |
| O=C(c1cc(S(=O)(=O)N2CCOCC2)ccc1F)N1CCN(Cc2ccccc2)CC1 | -2.7% (inactive) |
| Cc1ccc(-c2nnn(CC(=O)N(Cc3cccs3)C(C(=O)NC3CCCC3)c3ccco3)n2)o1 (stereo not given) | 80.5% (active) |
| CC(C)OC(=O)CC(=O)CSc1nc2c(cc1C#N)CCC2 | 49.9% (inactive) |
| CCOC(=O)Nc1cccc(Nc2ccccc2)c1 | 4.6% (inactive) |
| Fc1cccc(Cl)c1Cn1nnc(-c2ccc3c(c2)OCO3)n1 | -6.1% (inactive) |
| COc1ccc(-c2[nH]ncc2-c2cnn(-c3ccccc3)c2)c(O)c1 | -0.4% (inactive) |
| CCN=C1SC(CC(=O)Nc2ccc(C(F)(F)F)cc2)C(=O)N1CC (stereo not given) | -10.9% (inactive) |
| Cc1ccc(C)c(Cn2c(=O)n(CCCC(=O)NCc3ccco3)c(=O)c3ccccc32)c1 | 60.2% (active) |
| O=S(=O)(NCCc1ccccn1)c1cccs1 | -28.8% (inactive) |
| c1ccc2c(c1)[nH]c1c(N3CCC4(CC3)OCCO4)ncnc12 | -10.6% (inactive) |

| Compound | cytotoxicity |
| --- | --- |
| Cc1ccc(-c2cn3cccnc3n2)cc1NC(=O)c1c(-c2ccccc2Cl)noc1C | 40.2% (inactive) |
| Oc1ccc(-c2[nH]ncc2-c2ccc(Cl)cc2)c(O)c1 | 33.3% (inactive) |
| O=C(O)C1C2C=CC3(CN(Cc4ccncc4)C(=O)C13)O2 (stereo not given) | -13.4% (inactive) |
| CCn1c2c(c3cc(C(=O)O)ccc31)CCCC2=O | -6.9% (inactive) |
| C[C@]12CC[C@@H]3c4ccc(O)cc4CC[C@H]3[C@@H]1CCC2=O | 12.1% (inactive) |
| CCn1c2ccccc2c2cc(NC(=O)c3ccco3)ccc21 | 57.2% (active) |
| COc1ccc(C(=O)N2CCN(c3cccc(Cl)c3)CC2)c(OC)c1 | 44.1% (inactive) |
| Cc1nc(SCC(=O)CC(=O)OC(C)C)c(C#N)c(C)c1C | -1.2% (inactive) |
| O=C(CCCCn1c(=O)c2ccccc2n(Cc2ccc(F)cc2Cl)c1=O)NCc1ccco1 | 2.9% (inactive) |
| Cc1ccc(Oc2ccc(S(=O)(=O)N3CCOCC3)cc2C(N)=O)c(-n2nc3ccccc3n2)c1 | 53.1% (active) |
| S=C1SCN(Cc2ccccn2)CN1Cc1ccco1 | 64.7% (active) |
| CC(OC1=CC(=O)CCC1)C(=O)c1ccccc1 (stereo not given) | -4.7% (inactive) |
| c1ccc(C2=Nn3c(nnc3-c3n[nH]c4c3CCC4)SC2)cc1 | 8.7% (inactive) |
| Oc1ccccc1-c1nc(NCC2CCCO2)c2ccccc2n1 (stereo not given) | 46.8% (inactive) |
| COc1ccc(CNC(=O)c2csnn2)cc1 | -14.5% (inactive) |
| CCC(=O)Nc1nonc1-c1nc2ccccc2n1Cc1ccccc1 | 6.6% (inactive) |
| CCc1cc(-c2[nH]ncc2-c2ccc3c(c2)OCO3)c(O)cc1O | 46.1% (inactive) |
| OCc1cn(-c2ccccc2)nc1-c1ccc2c(c1)OCCO2 | -21.5% (inactive) |
| CCOc1cc2[nH]c(=O)n(CCCCC(=O)NC3CCCCCC3)c(=O)c2cc1OCC | 2.3% (inactive) |
| CC1(C)CC(=O)C(C(C2=C(O)CC(C)(C)CC2=O)c2cccc(O)c2)C(=O)C1 (stereo not given) | 10.5% (inactive) |
| CCOC(=O)c1ccc(N2C(=O)C(C)=C(C)C2=O)cc1 | -4.6% (inactive) |
| Cc1nn(CCCC(=O)N2CCc3ccccc3C2)c(=O)c2cc3sccc3n12 | -7.2% (inactive) |
| CCCN(CCC)c1nc2ccccc2nc1C(C#N)C(=O)OCCOC (stereo not given) | -8.9% (inactive) |
